The full list was thinned out, with hits kept by preference.
RMI FANCM FP = inhibitors of human RMI core complex binding to FANCM MM2; actives 0.58% (n = 70,000); Fluorescence polarization, RMI core complex with F-MM2 peptide; stronger effect = lower value; FP signal (polarization) at 33 µM; AID 1159607; in the data active = FP signal below about 40
Each line names hits and unclear results; the compound was inactive in the other large screens; ! = a repeat was not active.

N#Cc1cncc(C#Cc2ccccc2)c1	none
O=C(CC1CSc2nc3c(cnn3-c3cccc(Cl)c3)c(=O)n21)Nc1ccncc1 (stereo unspecified)	none
N#CC(=C(O)c1ccccc1Br)c1nc2ccccc2[nH]1	RMI FANCM FP 14
O=C(Nc1nnc(-c2ccccc2Cl)o1)c1ccc2ccccc2c1	none
O=C(Nc1cccc(-c2nc3ccccc3[nH]2)c1)c1ccc(Cl)cc1	none
Cc1ccc(N2C(=O)C=CC2=O)c([N+](=O)[O-])c1	RMI FANCM FP -7
C=CCn1c(SCC(=O)N2CCN(C(=O)OCC)CC2)nc2c([nH]c3ccccc32)c1=O	none
COc1ccc(S(=O)(=O)Nc2ccc3c(c2)N(C(=O)c2ccco2)CC3)c(C)c1	none
CC(C)(C)c1ccc(S(=O)(=O)NCc2ccco2)cc1	none
COc1ccc(/C=C/C(=O)NC(C)c2ccccc2)cc1Br (stereo unspecified)	none
CC1(C)CC(=O)c2c(nc(SCC(=O)c3ccc(Cl)cc3)c(C#N)c2-c2ccccc2)C1	none
CC1CN(S(=O)(=O)c2ccc(C(=O)N(CCCN(C)C)c3nc4c(Cl)cccc4s3)cc2)CC(C)O1 (stereo unspecified)	none
CCOC(=O)N1CCc2c(sc(NC(=O)c3ccc(Br)s3)c2-c2nc3ccccc3s2)C1	RMI FANCM FP 6
O=C(CS(=O)(=O)c1cccs1)N1CCN(c2ccccc2F)CC1	none
COc1ccc(CCNC(=O)NNC(=O)c2ccc(=O)n(Cc3ccc(C)cc3)c2)cc1	none
N#C/C(=N/Nc1ccccc1Cl)S(=O)(=O)c1ccc(Cl)cc1	none
Cc1cc(NC(=O)C(=O)c2c[nH]c3ccccc23)n(-c2nc3c(c(=O)[nH]2)CCC3)n1	none
Cc1nn(-c2ccccc2)nc1C(=O)Oc1cncc(Cl)c1	none
COc1cc(C(=O)O/N=C\c2ccccc2OC(F)(F)F)cc(OC)c1OC	none
CC(=O)c1ccc(NC(=O)c2ccc(CNS(=O)(=O)c3cc(C)ccc3C)cc2)cc1	none
Cc1ccc(NC(=S)NC(C)(C)C)c([N+](=O)[O-])c1	none
O=C(NN1C(=O)/C(=C\C=C\c2ccco2)SC1=S)c1ccc([N+](=O)[O-])cc1	RMI FANCM FP 21
O=C(NCCOc1cc(N2CCOCC2)ncn1)NC1CCCCC1	none
O=S(=O)(N=C(Nc1ccc2ccccc2c1)c1ccccc1)c1ccc(Cl)cc1	none
CCSc1nnc(NC(=O)CSc2nc3c(c(=O)n2CCOC)SC(C)C3)s1 (stereo unspecified)	none
CCN(CC)CCN(C(=O)c1cccs1)c1nc2cc3c(cc2s1)OCCO3	none
Cc1onc(-c2ccccc2Cl)c1C(=O)Nc1ccc2c(c1)OCC(C)(C)C(=O)N2	none
NC(N)=NC(N)=Nc1cccc(Cl)c1	none
COc1cccc(-c2nc(COC(=O)c3nnn(-c4cccc(SC)c4)c3C)c(C)o2)c1OC	none
CN(/N=C\c1cc(Cl)cc(Cl)c1O)c1ccc([N+](=O)[O-])cn1	none
O=C1NCCN=C(c2ccccc2)c2ccccc21	none
COc1cc(OC)cc(C(=O)NCC(c2ccsc2)N2CCCC2)c1 (stereo unspecified)	RMI FANCM FP 9
COc1cc(O)c2c(c1)C(=O)c1cc(C)cc(O)c1C2=O	none
O=C(Nc1nc2ccccc2s1)c1ccc(=O)n(Cc2cccc([N+](=O)[O-])c2)c1	none
O=C(Cc1cccs1)NCCNC(=O)c1ccc(NC(=O)C2CC2)cc1	none
Cc1nn(-c2ccccc2)c(N2CCCCC2)c1/C=N\Nc1nc2ccccc2s1	RMI FANCM FP 8
COc1ccc([N+](=O)[O-])cc1NC(=O)C1CCN(S(=O)(=O)c2ccc(Cl)s2)CC1	none
COc1ccc(SCC(=O)Nc2ccc(F)cc2F)cc1	none
CCOC(=O)N1CCN(S(=O)(=O)c2ccc(C(=O)Nc3sc4c(c3C#N)CC(C)(C)NC4(C)C)cc2)CC1	none
Cc1cc(O)c2c(c1)Cc1cccc(O)c1C2=O	RMI FANCM FP -15
CN=c1nc(-c2ccccc2)n(-c2ccccc2)s1	none
O=C(Cc1ccc2c(c1)OCO2)N1CCCCC1	none
CCc1nc2sc(C(c3ccc(C(C)C)cc3)N3CCCC3)c(O)n2n1 (stereo unspecified)	none
O=C(O)c1cccc(Cl)c1C(=O)O	none
COc1ccc(NC(=O)CSc2ccc(F)cc2)c([N+](=O)[O-])c1	RMI FANCM FP 9
c1ccc(-c2csc(-c3ccc(-c4ccccn4)s3)n2)cc1	none
CC1(C)CC(=O)c2c(nc(SCC(=O)c3ccc(Cl)c(Cl)c3)c(C#N)c2-c2ccccc2)C1	none
O=c1c2sc3ccccc3c2[nH]c(=S)n1CC1CCCO1 (stereo unspecified)	none
O=C1c2cccc(O)c2C(=O)c2c(O)cccc21	RMI FANCM FP 27
O=C(Cc1nc2ccccc2s1)c1ccc(O)cc1O	RMI FANCM FP 24
COc1cc2cc3c4cc(OC)c(OC)cc4cc[n+]3c(C)c2cc1OC	RMI FANCM FP 12!
Cc1[nH]n(C)c(=O)c1N=Nc1ccc2c(c1)COCO2	none
COc1cc2c(cc1OC)CN(C(=O)CSc1ccc3ccccc3n1)CC2	none
Cc1ccc(C(=O)Nc2nc3ccc(Br)cc3s2)cc1	none
O=C(NCc1ccc(Cl)cc1)N1CCCC(c2nnc(-c3ccc4c(c3)OCO4)o2)C1 (stereo unspecified)	none
COC(=O)C1=C(C)NC(C)=C(C(=O)OCC(C)C)C1c1ccccc1[N+](=O)[O-] (stereo unspecified)	RMI FANCM FP 21!
COc1cc(N=Cc2ccccc2OC(=O)c2cc(OC)c(OC)c(OC)c2)c(OC)cc1Cl	RMI FANCM FP 28
O=c1cc(O)cc(/C=C/c2ccc(O)c(O)c2)o1	RMI FANCM FP 15
COC1CCCCC1NS(=O)(=O)c1ccc(Cl)cc1 (stereo unspecified)	none
O=C1c2ccccc2C(=O)c2c1ccc(O)c2O	none
CCCN1CCCc2cc(CCNC(=O)C(C)(C)C)ccc21	RMI FANCM FP 16
Cc1cc(NC(=O)c2ccc(S(=O)(=O)N3CCCC3)cc2)nc2c1c(=O)oc1ccccc12	none
CCOC(=O)c1c(NC(=O)c2ccc(Cl)cc2Cl)sc2c1CCC2	none
Cc1c(S(=O)(=O)CCNC(=O)Nc2ccccc2Cl)c2ccccc2n1C	none
CC(C)(C)S(=O)(=O)/C(C#N)=C/c1ccsc1	none
Cc1ccc(S(=O)(=O)N(C)C)cc1	none
O=C(NCc1nnc(SCC(=O)N2CCCCC2)o1)c1ccc(F)cc1	none
COc1ccc(Nc2c(Cl)cc(OC)cc2Cl)cc1	none
O=C(Nc1sc2ccccc2c(=O)c1-c1cccs1)c1ccc([N+](=O)[O-])cc1	RMI FANCM FP -19
CCOC(=O)c1c(-c2ccccc2)oc2c1cc(OC(=O)c1cc(OC)cc(OC)c1)c1ccccc12	none
O=C(CN1C(=O)/C(=C/c2ccco2)SC1=S)Nc1ccc(C(=O)O)cc1	none
O=C1C=CC(=NS(=O)(=O)c2cc([N+](=O)[O-])ccc2Cl)C=C1	none
O=c1oc2c(Cl)cc(Cl)cc2cc1-c1nc2ccccc2[nH]1	RMI FANCM FP 40
O=S(=O)(N/N=C\c1cc(Br)ccc1O)c1ccccc1	none
CC(C(=O)O)N1C(=O)/C(=C/C=C/c2ccco2)SC1=S (stereo unspecified)	none
CC(C)(C)[C@]1(O)CCN2C[C@H]3c4ccccc4CCc4cccc(c43)[C@@H]2C1	RMI FANCM FP 43!
CCOC(=O)[C@H](CCc1ccccc1)N[C@H]1CCc2ccccc2N(CC(=O)O)C1=O	none
Fc1ccc(-c2cc3c(SCc4cccc(C(F)(F)F)c4)nccn3n2)cc1	none
COC(=O)c1sc(C(C)(C)C)cc1CSc1ccccn1	none
Cc1cc(C(=O)Nc2ccc(-c3nc4ccccc4s3)c(O)c2)no1	none
O=C(Cc1ccccc1)NN1C(=O)/C(=C/c2cccc([N+](=O)[O-])c2)SC1=S	none
CC(=O)CSC(=S)N1CCSCC1	none

Screening results as filed in PubChem BioAssay.
